# Laboratory results as given in ChEMBL document CHEMBL3988442, “University of Dundee, Small-Polar-MMV Screening Library” (2021).
# Screen size: about 67,000 compounds; about 300 (0.45%) showed an effect of 50% or more. The sample as a whole holds a higher share of strong results than the screen did.
# Biological target: Polyketide synthase Pks13 (Mycobacterium tuberculosis (strain ATCC 25618 / H37Rv)) (UniProt I6X8D2)
# Experiment: Mycobacterium tuberculosis Polyketide synthase 13 Thioesterase (PKS13)
# Type: functional
# Design: scale not given: in the data most compounds retested in dose-response had high values
# Details: 30 µM
# Sequence of Polyketide synthase Pks13 (Mycobacterium tuberculosis (strain ATCC 25618 / H37Rv)) (I6X8D2 whole entry): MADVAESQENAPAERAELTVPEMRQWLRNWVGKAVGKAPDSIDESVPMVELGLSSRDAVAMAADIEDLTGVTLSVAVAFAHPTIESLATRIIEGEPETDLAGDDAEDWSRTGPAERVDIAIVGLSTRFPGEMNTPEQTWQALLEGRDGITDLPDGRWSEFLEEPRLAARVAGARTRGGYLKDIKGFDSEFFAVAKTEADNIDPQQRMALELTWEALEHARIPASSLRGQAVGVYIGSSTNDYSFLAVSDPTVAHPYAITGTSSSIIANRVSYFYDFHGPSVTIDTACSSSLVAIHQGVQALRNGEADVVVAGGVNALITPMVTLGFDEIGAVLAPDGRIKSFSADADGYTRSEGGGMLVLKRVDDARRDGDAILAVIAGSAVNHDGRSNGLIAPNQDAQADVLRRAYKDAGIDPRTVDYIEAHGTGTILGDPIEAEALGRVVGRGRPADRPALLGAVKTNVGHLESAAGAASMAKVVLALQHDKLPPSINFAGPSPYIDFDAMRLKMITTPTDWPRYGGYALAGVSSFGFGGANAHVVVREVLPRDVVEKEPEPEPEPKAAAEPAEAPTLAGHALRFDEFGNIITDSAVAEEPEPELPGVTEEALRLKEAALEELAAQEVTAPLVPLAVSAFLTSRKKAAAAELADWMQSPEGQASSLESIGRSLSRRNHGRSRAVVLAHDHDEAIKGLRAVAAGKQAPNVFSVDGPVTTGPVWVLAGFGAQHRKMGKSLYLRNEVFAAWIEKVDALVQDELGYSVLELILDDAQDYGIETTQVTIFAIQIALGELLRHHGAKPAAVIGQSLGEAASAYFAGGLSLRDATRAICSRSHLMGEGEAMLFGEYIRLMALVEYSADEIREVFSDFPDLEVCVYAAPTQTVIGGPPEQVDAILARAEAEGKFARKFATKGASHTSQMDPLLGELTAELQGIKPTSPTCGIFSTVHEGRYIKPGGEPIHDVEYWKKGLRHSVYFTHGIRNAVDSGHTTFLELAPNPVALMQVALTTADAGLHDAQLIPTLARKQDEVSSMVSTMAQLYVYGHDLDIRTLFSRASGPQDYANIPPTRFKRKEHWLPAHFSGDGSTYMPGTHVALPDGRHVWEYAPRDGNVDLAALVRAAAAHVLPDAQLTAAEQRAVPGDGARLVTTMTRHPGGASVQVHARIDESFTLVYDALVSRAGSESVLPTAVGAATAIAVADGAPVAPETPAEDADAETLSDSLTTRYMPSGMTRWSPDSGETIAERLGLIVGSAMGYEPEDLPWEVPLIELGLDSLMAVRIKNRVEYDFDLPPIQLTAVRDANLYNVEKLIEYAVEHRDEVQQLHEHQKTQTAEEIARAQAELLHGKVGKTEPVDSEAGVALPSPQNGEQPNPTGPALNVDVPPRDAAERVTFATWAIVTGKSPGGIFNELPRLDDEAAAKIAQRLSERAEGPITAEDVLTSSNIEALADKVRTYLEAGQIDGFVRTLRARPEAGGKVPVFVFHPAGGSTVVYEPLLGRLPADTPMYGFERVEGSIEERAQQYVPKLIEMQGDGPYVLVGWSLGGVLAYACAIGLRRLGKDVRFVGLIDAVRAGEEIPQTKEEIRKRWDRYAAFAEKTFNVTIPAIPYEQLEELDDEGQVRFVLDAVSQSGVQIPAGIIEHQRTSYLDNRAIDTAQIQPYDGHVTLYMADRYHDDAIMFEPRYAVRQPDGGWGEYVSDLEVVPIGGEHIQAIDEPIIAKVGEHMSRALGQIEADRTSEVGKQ
row,Structure (SMILES),Percent Effect [%]
1,COCCNC(=O)[C@@]12CCO[C@@H]1CCN(Cc1cc(C)on1)C2,-12.3
2,O=C(C1CC1)N1CCN2C[C@@H](CO)[C@H](c3ccccc3)[C@H]2C1,2.09
3,Cc1cc(CN2C[C@@H]3COC[C@H](C(=O)N4CCCCO4)[C@@H]3C2)oc1C,-10.7
4,CCC(=O)NCC(=O)NCC(C)(C)c1cccc(Br)c1,50.4
5,CC1(C)OCC(CNC(=O)c2cnn(-c3cc(Cl)ccc3Cl)c2N)O1 (stereo not given),-5.14
6,COc1cccc(CN2CCC3(CCN(c4ncc(F)cn4)CC3)C2)c1,14.4
7,O=C(c1cc2c([nH]c1=O)CCC2)N1CCCC1c1ccc(F)cc1 (stereo not given),-4.09
8,c1ccc(OCC2C[C@@H]3[C@@H](C2)OCCN3CC2CCOCC2)nc1 (stereo not given in full),-0.0246
9,Cc1nc(CN2C[C@@H]3CN(C(=O)c4ccco4)C[C@@H]3C2=O)cs1,-4.47
10,CCC(CNC(=O)COC)Oc1cccc(F)c1 (stereo not given),60.4
11,CCS(=O)(=O)N1C[C@H](c2nc(C)no2)C[C@H]2OCC[C@H]21,5.36
12,COc1ccc(CN2C[C@@H]3OCCN(c4ncccn4)[C@@H]3C2)cc1,-27.4
13,CCC1(CC)Cc2ccccc2-c2nc(NCCO)[nH]c(=O)c21,-180
14,O=C(O)c1csc(S(=O)(=O)Nc2cccc(OC(F)F)c2)c1,24.7
15,O=C1O[C@@H]2CN(Cc3cccc(O)c3)C[C@@H]2N1CCCN1CCOCC1,-3.82
16,O=C(NC[C@]12COC[C@H]1CN(Cc1ccncc1)C2)c1ccno1,-9.3
17,Cc1cccc(CN2CCN(C(=O)N(C)C)[C@@H]3CS(=O)(=O)C[C@@H]32)n1,-6.96
18,Fc1cnc(N2CC[C@@H](N3CCOCC3)[C@@H]2Cc2ccncc2)nc1,-11.8
19,Cc1cc(S(=O)(=O)Nc2cccc(-n3cccc3)c2)sc1C(=O)O,74
20,CC(=O)N1CC[C@H]2N(C)CC[C@@]2(C(=O)Nc2cccnc2)CC1,-11.6
21,CN1CCCC[C@@H]2[C@H]1[C@@H](c1ccccc1)CCN2C(=O)c1ccncc1,37.2
22,O=C(N[C@@H]1CN(Cc2ccccc2)C[C@@H]2CCCO[C@@H]21)C1CC1,-12.9
23,CS(=O)(=O)N1CCO[C@@H]2CN(C(=O)C3CCOC3)CC[C@@H]2C1 (stereo not given in full),-9.9
24,Cc1ccc(N2CCO[C@H]3CN(Cc4ccc(F)cc4)C[C@H]32)nn1,4.79

row,Structure (SMILES),Percent Effect [%]
1,CC(C)CNC(=O)c1cn(-c2ccccn2)c(=O)c2ccccc12,42.5
2,O=C1[C@@H]2CCN(C3CCOCC3)C[C@@H]2OCCN1Cc1cccnc1,-7.59
3,CC(C)(C)c1nc(CN(CCC2CCCCC2)CC(N)=O)no1,57.2
4,COCCOCC(=O)N1C[C@H]2CC[C@@H]1CN(C1Cc3ccccc3C1)C2,-22.6
5,O=C1CC(c2ccccc2)c2sc(C(=O)O)c(-c3ccccc3)c2N1 (stereo not given),-32
6,Cn1ccc(C(=O)NCc2cccc(NC(=O)C3CCC3)c2)cc1=O,107
7,COc1cc(/C=C/c2ncc(C(=O)O)s2)cc(Cl)c1O,64.9
8,Cc1cc(C)nc(N2CC[C@@]3(O)CCN(S(=O)(=O)N(C)C)C[C@H]3C2)n1,-22.2
9,O=C1[C@@H]2CN(c3ncc(Cl)cc3F)C[C@]2(C(=O)O)CN1CC1CC1,5.43
10,CN(C)c1nccc(-c2c[nH][nH]c2=O)n1,51.4
11,Cc1cc(CN2C[C@H]3CCC[C@@]3(COCc3csc(C)n3)C2)no1,-42.7
12,Cc1ccc(S(=O)(=O)N2CC[C@H]3CO[C@H](CN(C)C)[C@H]3C2)cc1,-8.17
13,CCC(Cn1ccc2[nH]c(=O)c(C#N)cc2c1=O)OC (stereo not given),-9.98
14,NC(=O)c1cc(-n2cc(-c3cccc(C(=O)O)c3)cn2)cs1,-18.4
15,CC(C)c1nc(CN2CCc3onc(-c4cccc(F)c4)c3C2)no1,91.2
16,COc1ccccc1CN1CCCC(Cc2nccnc2N)C1 (stereo not given),-2.41
17,O=C(c1ccccc1)N1C[C@@H]2CC[C@H](C1)N(C(=O)CN1CCOCC1)C2,-38.5
18,COCCNc1nc2c(c(NCC3CCOC3)n1)CCNCC2 (stereo not given),89.6
19,O=C1[C@@H]2CCN(CC3CC3)C[C@@H]2OCCN1c1ccsc1,2.34
20,CNC(=O)N1CC[C@@H]2CN(Cc3cccc(OC)c3)S(=O)(=O)[C@@H]2CC1,-16.2
21,Cc1cccc(-n2nnnc2C(C)(C)Nc2ccccc2C)c1,71.2
22,O=C(NCc1ccco1)[C@H]1C[C@H]2OCC[C@H]2N(C(=O)c2ccnnc2)C1,-21.2
23,CCC(O)CN1CCN(C(=O)c2ccc(N(C)C)nn2)CC1 (stereo not given),5.36
24,CO[C@@H]1CC[C@@H](N(C)C(=O)c2cn3cc(C)ccc3n2)[C@H]1O,-0.591

row,Structure (SMILES),Percent Effect [%]
1,Cn1ccnc1CN1C[C@H](N2CCOCC2)[C@@H]2OCCC[C@@H]21,-10.5
2,O=c1[nH]c2cc3c(cc2cc1CN1CCCC1c1ccccn1)OCO3 (stereo not given),78.6
3,Cc1nc(CC(=O)NCCN2CCC(c3ccccc3C)C2)cs1 (stereo not given),5.3
4,CCC(CNC(=O)CNC(C)=O)Oc1cccc(F)c1 (stereo not given),-7.54
5,Fc1cccc(CN2C[C@@H]3CN(c4ncccn4)C[C@@H]3C2)c1,-4.52
6,O=c1[nH]c2cc3c(cc2cc1CN1CCCC1c1ccccn1)CCC3 (stereo not given),-17.3
7,CCN1CC(C(=O)N2CCN(c3nsc4ccccc34)CC2)CCC1=O (stereo not given),105
8,Cc1ccnc(OC[C@]23COC[C@H]2CN(C(=O)c2ccnn2C)C3)n1,-7.96
9,CSc1ccc2cc(CN(C)CCCN(C)C)c(=O)[nH]c2c1,6.22
10,CCNS(=O)(=O)c1ccc(C)c(C(=O)N(C)Cc2ccccc2C)c1,-0.166
11,COc1ccc(C(C)Nc2cnn(C)c(=O)c2Cl)cc1OC (stereo not given),2.82
12,CSCCCN1C[C@H]2CC[C@@H]1CN(Cc1[nH]cnc1C)C2,-11.9
13,Fc1ccc(CN2CCO[C@H]3[C@H](OCCN4CCCC4)CC[C@@H]32)cc1,-7.44
14,CC(C)N1CCO[C@H]2CN(C(=O)c3ccsc3)C[C@H]21,-16
15,CN(Cc1noc(C(C)(C)C)n1)Cc1ccccc1N1CCCCC1,1.5
16,Cc1noc(C)c1CN1C[C@@H]2CCCO[C@@H]2[C@H](NS(C)(=O)=O)C1,-27.6
17,CCOc1cccc(NS(=O)(=O)c2cc(C)c(C(=O)O)s2)c1,33.3
18,CCN1CCC(NC(=O)Cc2csc(C(C)(C)C)n2)CC1,-28.7
19,CCc1n[nH]c(C2CN(C(=O)Cn3ccccc3=O)CCO2)n1 (stereo not given),-11.9
20,CCn1c(Cn2cncn2)nnc1C1CCN(C[C@H]2[C@@H]3CNC[C@@H]32)CC1,-3.59
21,COCCN1C(=O)[C@]2(CC[C@@H]3CN(Cc4ccccc4F)C[C@@H]32)N=C1C,-17.4
22,O=C(Nc1cnc(N2CCOCC2)nc1)c1ccc(C(F)(F)F)cc1,106
